PubChem BioAssay
Unmarked numbers belong to inactive results. The source made the active and inactive calls. Rule as the data show it: active = inhibition above about 44%; inactive = the rest.

molecular target: Steroidogenic factor 1 (Homo sapiens) (UniProt Q13285); assay: SF1 (NR5A1) inverse agonists, counter-screen for LRH-1 inverse agonist project, cell-based, luminescence, high throughput (AID 651614); settings: cell-based SF1 luciferase reporter, at 3.6 µM, active compounds read high;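 also: cells cotransfected with StAR promoter reporter and SF1 expression vector; 0% = vehicle on cells with receptor and 100% = vehicle on cells lacking receptor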
Sequence (Q13285 whole entry, looked up): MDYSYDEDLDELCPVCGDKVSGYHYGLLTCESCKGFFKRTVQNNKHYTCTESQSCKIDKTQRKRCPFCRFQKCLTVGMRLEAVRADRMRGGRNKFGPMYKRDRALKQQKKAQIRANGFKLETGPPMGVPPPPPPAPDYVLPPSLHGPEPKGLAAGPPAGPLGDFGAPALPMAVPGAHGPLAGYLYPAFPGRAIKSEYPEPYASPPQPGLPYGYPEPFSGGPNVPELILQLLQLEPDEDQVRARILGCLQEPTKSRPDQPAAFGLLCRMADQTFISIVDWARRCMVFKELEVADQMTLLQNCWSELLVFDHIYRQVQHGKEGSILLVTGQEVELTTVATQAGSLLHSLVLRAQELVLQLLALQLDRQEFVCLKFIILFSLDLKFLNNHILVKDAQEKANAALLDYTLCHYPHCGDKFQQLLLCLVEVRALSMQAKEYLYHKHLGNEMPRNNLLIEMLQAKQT

Compound | inhibition
O=c1[nH]c2ccccc2n1C1CCN(Cc2ccc(-c3[nH]c4cc5ncnc5cc4nc3-c3ccccc3)cc2)CC1 | 44% (active)
COC(=O)C12CCc3c(ccc4cc(OC)ccc34)C1=CC(=O)C2 (centres undefined) | 25.3%
CCOC(=O)[C@]12Cc3cc(C)ccc3[C@H]1N(C1CCCCC1)C(=O)c1ccccc12 | 71.5% (active)
c1ccc2c(c1)[IH]c1ccccc1-2 | 64.1% (active)
Cc1ccccc1-n1c(/C=C/c2ccccn2)nc2ccccc2c1=O | 52% (active)
O=[N+]([O-])c1cc(F)c(N2CCCCCC2)cc1N1CCNCC1 | 54.7% (active)
CCOC(=O)[C@]12Cc3cc(Cl)ccc3[C@H]1N(CC(=O)OC)C(=O)c1ccccc12 | 64.4% (active)
CCOc1cc(C=O)ccc1O | 47.9% (active)
CCOC(=O)[C@]12Cc3cc(C)ccc3[C@H]1N(C1CCCCC1)C(=O)c1cc(OC)ccc12 | 78.2% (active)
N#CCCn1cc(C(=O)Nc2ccccc2Cl)c(-c2ccc([N+](=O)[O-])cc2)n1 | 59.8% (active)
C=C1C(=O)O[C@@H]2C[C@@H](C)[C@@H]3C4OC4C(=O)[C@@]3(C)[C@@H](O)[C@H]12 (some centres undefined) | 67.9% (active)
COC(=O)C(C)Oc1cc(C)cc2oc(=O)c3c(c12)CCC3 (centres undefined) | 67.7% (active)
N#Cc1ccc2nc(-c3ccc(CN4CCC(n5c(=O)[nH]c6ccccc65)CC4)cc3)c(-c3ccccc3)nc2c1 | 43.2% (active)
CC(=O)OC(C)(C)/C=C/C(=O)C(C)(O)C1C(O)CC2(C)C3CC=C4C(CC(O)C(=O)C4(C)C)C3(C)C(=O)CC12C (centres undefined) | 59.2% (active)
